Compound activity deposited in PubChem BioAssay by National Center for Advancing Translational Sciences (NCATS).
Compounds with a hit are over-represented: about 12% of the library has one in this group of screens.
G9a block: qHTS Assay for Inhibitors of Histone Lysine Methyltransferase G9a. Histone-lysine N-methyltransferase EHMT2 (Homo sapiens), Q96KQ7. G9a H3K9 monomethylation, AlphaScreen, 2 h. Potency, µM (series often up to 102 µM), without a hit: at the highest dose activity, negative = inhibition, most hits filed as inhibitors. actives 8.8% (n = 350,000). AID 504332, 2011; further: on the % scale 0 is the no-effect control and ±100 the full control effect; nearly all actives have a fitted effect of over 75% in size
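Signal arises when biotinylated H3K9 peptide, once monomethylated, bridges streptavidin donor and antibody-captured acceptor beads. Enzyme at 20 nM was preincubated 15 min with test compounds; peptide 500 nM and SAM 20 uM then reacted for 2 h.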
Sfp inh: qHTS Assay for Inhibitors of Bacillus subtilis Sfp phosphopantetheinyl transferase (PPTase); 4'-phosphopantetheinyl transferase ffp (Bacillus subtilis), Q9F4F7; Biochemical Sfp PPTase activity, qHTS; Potency, µM, for inactives: largest response in the series, negative = inhibition, hits mostly inhibitors; actives 3.5% (n = 310,000);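 further: the enzyme is Sfp with the accession as filed and its product quenches rhodamine fluorescence; 0% = enzyme reaction without inhibitor and -100% = no enzyme wells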
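Sfp 15 nM + cpd, 15 min RT; start w/ rhodamine-CoA 5 uM, BHQ-2-YbbR 12.5 uM (final); 50 mM Hepes pH 7.6, 10 mM MgCl2, 0.01% NP-40, 0.01% BSA; read 525/598 nm at 0 and 30 min.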
JMJD2A Tudor: qHTS Assay for Inhibitors of JMJD2A-Tudor Domain; Lysine-specific demethylase 4A (Homo sapiens), O75164; AlphaScreen JMJD2A-Tudor / H3K4me3 peptide binding; Potency, µM (titrated, usually from 114 µM), without a hit: at the highest dose activity change, negative = inhibition, most hits filed as inhibitors; actives 4.4% (n = 390,000); AID 504339, 2011; further: on the % scale 0 is the no-effect control and ±100 the full control effect; nearly all actives have a fitted effect of over 50% in size
HP1b chromo inh: HTS for Inhibitors of HP1-beta Chromodomain Interactions with Methylated Histone Tails. actives 0.56% (n = 390,000). Potency, µM (series often up to 114 µM), for the others: top-dose activity change, negative = inhibition, usual class: inhibitors. AlphaScreen HP1-beta / biotin-H3K9me3 peptide binding; further: nearly all actives have a fitted effect of over 70% in size
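HP1-beta protein (50 nM final) preincubated 30 min at room temperature with biotinylated H3(1-18)K9me3 peptide (50 nM) in PBS pH 7.4, 0.01% Tween-20, then compound added for 30 min. AlphaScreen streptavidin donor/nickel chelate acceptor beads (10 ug/mL final), 30 min dark, luminescence read.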
BAZ2B block: qHTS Assay for Inhibitors of BAZ2B. Bromodomain adjacent to zinc finger domain protein 2B (Homo sapiens), Q9UIF8. AlphaScreen BAZ2B-H3K14Ac peptide displacement. Potency, µM (highest dose often 114 µM), inactives show at the top dose activity change, negative = inhibition, hits mostly inhibitors. AID 504333, 2011. actives 4.4% (n = 360,000); further: on the % scale 0 is the no-effect control and ±100 the full control effect; nearly all actives have a fitted effect of over 60% in size
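Complex of BAZ2B and biotin-H3K14Ac (50 nM apiece) forms over 30 min at RT, then faces library compounds up to 110 uM for another 30 min; AlphaScreen beads added, 20 min dark incubation, luminescence read.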
L3MBTL1 block: qHTS Assay for the Inhibitors of L3MBTL1. Lethal(3)malignant brain tumor-like protein 1 (Homo sapiens), Q9Y468. AlphaScreen L3MBTL1–H3K9me1 peptide binding. Potency, µM (doses to about 57.1 µM), for the others: top-dose activity, negative = inhibition, hits mostly inhibitors. actives 0.66% (n = 230,000); further: on the % scale 0 is the no-effect control and ±100 the full control effect; nearly all actives have a fitted effect of over 60% in size
Target sequence (Q9Y468 whole entry, looked up): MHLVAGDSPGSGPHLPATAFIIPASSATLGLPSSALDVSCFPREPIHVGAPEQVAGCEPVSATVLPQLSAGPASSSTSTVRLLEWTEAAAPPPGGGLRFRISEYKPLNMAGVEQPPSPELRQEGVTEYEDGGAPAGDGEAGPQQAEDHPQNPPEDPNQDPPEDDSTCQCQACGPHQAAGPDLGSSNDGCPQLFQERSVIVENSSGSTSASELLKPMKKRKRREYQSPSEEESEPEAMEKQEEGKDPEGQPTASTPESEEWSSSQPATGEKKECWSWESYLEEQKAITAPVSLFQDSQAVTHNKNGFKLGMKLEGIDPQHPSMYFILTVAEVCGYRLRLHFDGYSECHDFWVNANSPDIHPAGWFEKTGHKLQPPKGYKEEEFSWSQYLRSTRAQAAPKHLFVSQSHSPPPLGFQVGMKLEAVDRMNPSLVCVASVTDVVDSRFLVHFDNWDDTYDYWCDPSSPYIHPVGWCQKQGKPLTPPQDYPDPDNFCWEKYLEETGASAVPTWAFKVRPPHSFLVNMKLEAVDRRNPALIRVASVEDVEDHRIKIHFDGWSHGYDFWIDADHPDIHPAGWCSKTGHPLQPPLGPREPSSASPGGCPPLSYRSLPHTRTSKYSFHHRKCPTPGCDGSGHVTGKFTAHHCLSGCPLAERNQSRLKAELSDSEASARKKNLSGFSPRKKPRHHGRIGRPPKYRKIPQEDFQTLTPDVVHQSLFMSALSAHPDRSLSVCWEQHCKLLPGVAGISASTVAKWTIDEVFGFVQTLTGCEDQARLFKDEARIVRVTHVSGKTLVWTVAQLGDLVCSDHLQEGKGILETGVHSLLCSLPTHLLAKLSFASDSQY
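Read-out is AlphaScreen signal from streptavidin donor and nickel chelate acceptor beads (10 ug/mL final each) bridging L3MBTL1 (50 nM) and biotinylated K9-monomethylated H3(1-15) peptide (75 nM), after 30 min compound exposure at room temperature.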
The depositor's hits bear a star; ? = inconclusive; nt = not tested or not shown; [ ] = another dose, or the depositor's remark. The call rests on the fitted dose curve; in most records, active means well fitted curve in the direction sought with a large enough effect; inconclusive means small, poorly fitted or top-dose-only effect, or another doubt; inactive means no such curve, though single readings can be large; an effect the other way counts as inactive or inconclusive. Potency means the concentration at half of the fitted maximal effect.

SMILES	G9a block	Sfp inh	JMJD2A Tudor	HP1b chromo inh	BAZ2B block	L3MBTL1 block
Cc1nc2c(C(=O)NCc3ccccc3Cl)cnn2c(C)c1Cc1c(F)cccc1Cl	5.5%[59 µM]	nt	-12.8%	73.7%	1.9%	nt
CCC(C)NC(=O)c1ccc2nc(-c3ccco3)c(-c3ccco3)nc2c1 (stereo unspecified)	nt	nt	-33.8%[57.1 µM]	-23.6%[57 µM]	nt	nt
COc1ccccc1CNC(=O)c1cccc(Nc2nc3ccccc3n3nnnc23)c1	-2.0%[59 µM]	nt	-2.1%	37.5%	-1.0%	nt
CCc1nn(CC(=O)N(C)Cc2ccccc2)c(=O)c2cc3sccc3n12	3.7%[59 µM]	nt	-17.8%	13.0%	0.1%	nt
COc1cccc(-n2ccnc2SCC(=O)Nc2ccccc2F)c1	-46.1%	?	?	?	25.1µM*	nt
CC(=Nc1ccccc1)C1=C(O)CSC1=O	50.1µM*	?	-17.8%	-5.3%	?	nt
COc1ccc(S(=O)(=O)c2nnn(-c3ccccc3F)c2C)cc1	-28.2%[59 µM]	nt	-6.4%	25.5%	0.7%	nt
CNC(=S)N(CCc1c(C)[nH]c2ccccc12)Cc1ccco1	50.1µM*	12.7%	?	?	?	-13.3%
Cc1cccc(CNC(=O)CS(=O)(=O)c2cccc3nsnc23)c1	30.2%[59 µM]	nt	-30.3%	12.1%[57 µM]	-1.3%	nt
CC(C)C(=O)N(Cc1ccc2c(c1)OCO2)Cc1ccccn1	39.8µM*	-15.8%	56.2µM*	1.9%	?	8.7%
CCOc1cc(/C=C(\C#N)C(=O)Nc2cccc(C(=O)O)c2)ccc1OCc1ccccc1Cl	50.1µM*	?	56.2µM*	-24.6%	50.1µM*	nt
O=C(Nc1nc(-c2ccccn2)cs1)c1ccc([N+](=O)[O-])o1	6.31µM*	15.8µM*	22.4µM*	?	20µM*	12.6µM*
COc1ccc(CNc2ncc(-c3ccccc3)n2C)c(OC)c1OC	7.08µM*	-29.2%	20µM*	?	50.1µM*	-2.7%
N#CCCn1c(=O)cnc2cnc(Oc3ccccc3)nc21	7.0%[0.501 µM]	21.3%	nt	nt	nt	nt
Cc1ccc(Cl)cc1N1CCN(C(=O)Cn2c(-c3cccs3)cc3cc(F)ccc32)CC1	0.9%[59 µM]	nt	-8.6%	35.1%	-2.4%	nt
CC(=O)O[C@@]1(C(C)=O)CCC2C3C=C(Cl)C4=CC(=O)C5CC5[C@@]4(C)C3CC[C@]21C (stereo partly specified)	5.0%[2.33 µM]	-4.9%	nt	nt	nt	nt
CCc1cc(CNC(=O)CC2C(=O)NCCN2Cc2ccc(-c3ccccc3)cc2)on1 (stereo unspecified)	50.1µM*	-2.8%	-22.2%	19.5%	-25.4%	nt
COC(=O)c1c(C)oc2c1cc(NS(=O)(=O)c1ccc(C(=O)O)cc1)c1ccccc12	35.5µM*	-18.6%	-32.4%	0.6%	?	-14.1%
O=C(NCCC1=CCCCC1)c1ccc2c(c1)N(Cc1ccccc1)C(=O)c1ccccc1S2(=O)=O	-31.7%[59 µM]	nt	-12.1%	26.9%	-9.6%	nt
Cc1ccc(C(C(=O)NC(C)(C)C)N(CC2CCCO2)C(=O)Cn2nnc(-c3ccc(C)o3)n2)cc1 (stereo unspecified)	44.7µM*	56.2µM*	-21.2%	-1.0%	-9.9%	-2.1%
CN(C)S(=O)(=O)c1ccc(NCC2COc3ccccc3O2)c([N+](=O)[O-])c1 (stereo unspecified)	?	14.4%	25.1µM*	?	?	?
C(=N\n1cnnc1)/c1ccc(N2CCOCC2)cc1	17.4%[59 µM]	17.3%	-9.6%	40.2%	nt	-1.7%
S=c1[nH]nc(Cn2cnc3ccccc32)n1-c1ccccc1Cl	nt	89.1µM*	50.1µM*	40.5%	19.7%	20.6%
COc1cc(/C=C2\SC(N)=NC2=O)cc(Cl)c1O	7.6%[0.501 µM]	4.0%	-9.9%	27.4%	-36.8%	4.0%[2.29 µM]
CCCSC1=C(C#N)C(c2ccccc2C)CC(=O)N1 (stereo unspecified)	25.1µM*	?	-8.2%	33.1%	7.4%	-0.6%
COc1ccc(C2=NC(c3ccc(Cl)cc3)C(c3ccc(Cl)cc3)N2C(=O)N2CCNC(=O)C2)c(OC(C)C)c1 (stereo unspecified)	nt	-22.1%	nt	nt	nt	nt
